These compounds were tested against AMP-activated protein kinase, AMPK (Homo sapiens) (UniProt P54646+O43741+P54619+Q9UGJ0+Q9Y478+Q13131+Q9UGI9) (assay: AMP-dependent Kinase enzyme assay. An in vitro enzyme assay that detects ADP turnover that is directly proportional to AMPK activity. This uses naive AMPK that is activated during the assay with MK-8722). Settings: 30 µM.
Assay type: functional
Set-up: scale not given: direction of the effect not stated beside the values
For `O=C(Cn1cnc2ccsc2c1=O)c1ccc2c(c1)OCCO2`, the Percent Effect was -4.28%. `COc1ccc(CN2CC[C@@]3(O)CCCC[C@H]3C2)cc1C(=O)O` showed a Percent Effect of -10%. In the case of `COc1c(C2CCCN2C(=O)c2ccc(C(N)=O)s2)c(C)nn1C` (stereo not given), the Percent Effect is reported as -4.26%. `Cc1ncc(C(=O)NCCOc2ccccc2F)c(C)n1` was tested, and the Percent Effect was -16.7%. Compound `Clc1cc(NCc2ncc[nH]2)nc2[nH]ccc12` has a Percent Effect of 24.1%. Work on `O=S(=O)(c1cc(F)ccc1N1CC(n2cccn2)C1)C(F)(F)F` yielded a Percent Effect of 26.5%. `COCC(C)(O)CNC(=O)c1cc(-c2ccc(F)cc2)nn1C` (stereo not given) showed a Percent Effect of 2.75%. Compound `Cc1c(Br)cccc1C(=O)Nc1cc(C(N)=O)n(C)c1` has a Percent Effect of 3.87%. In the case of `Cc1cnn(Cc2cccc(OCC(N)=O)c2)c1`, the Percent Effect is reported as -0.231%. For `O=C(NCc1ccc(-n2cncn2)nc1)c1cnccn1`, the Percent Effect was -5.91%. Compound `O=C(c1cnc2c(c1)CCC2)N1CCCC(CO)(CC2CC2)C1` (stereo not given) has a Percent Effect of 3.82%. For `O=C(NC1CCCN(Cc2c(F)cccc2F)C1)c1cc[nH]n1` (stereo not given), the Percent Effect was -4.83%. In the case of `O=C(CCn1cncn1)N1CCCC(CO)(CCCc2ccccc2)C1` (stereo not given), the Percent Effect is reported as 0.934%. For `CN(C)C(=O)c1ccccc1NC(=O)N[C@@H]1c2ccccc2C[C@@H]1O`, the Percent Effect was 3.27%. `FC(F)(F)c1nc(NC2CCc3ncnn3C2)c2ccccc2n1` (stereo not given) showed a Percent Effect of -0.0839%. In the case of `CC(C)NC(=O)CN(C)C(=O)c1csc(Cc2ccccc2F)n1`, the Percent Effect is reported as 5.04%. Compound `c1cnn(C2CN(c3nc(-c4ccncc4)nc4c3CCC4)C2)c1` has a Percent Effect of 1.13%. `Cc1c(Br)cccc1CSc1nnc(CO)n1C` gave a Percent Effect of 4.59%. Work on `O=C(CN1CC(c2ccccc2)CC1=O)N1CCC(c2ncc[nH]2)CC1` (stereo not given) yielded a Percent Effect of 2.5%. `CN(CCc1noc(C2CC2)n1)C(=O)CN1C(=O)COc2ccccc21` gave a Percent Effect of -1.86%.
